# Screening data (PubChem BioAssay)
# Cycloheximide cs – counter-screen for Shiga toxin inhibitors: cycloheximide protein synthesis inhibition. cell reporter, cycloheximide protein synthesis inhibition counterscreen. max response, %. 300,000 tested, 12% active; in the data active = max response mostly above about 13%, no sharp cut-off; inactive = mostly below about 14%; also: read at 38.3 µM for the half of the compounds with a filed dose; 0% is about no effect
# AMA1-RON2 inh – AMA1-RON2 (P. falciparum) interaction inhibition; AlphaScreen AMA1-biotinylated RON2 peptide binding; Potency, µM (highest dose often 58.2 µM), without a hit: at the highest dose activity change, negative = inhibition, actives largely listed as inhibitors; 360,000 tested, 0.2% active; AID 720542;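 also: potency is read from the fitted curve at half-maximal effect; 0% = vehicle wells and -100% = peptide control; nearly all actives have a fitted effect of over 45% in size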
#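 AMA1 (3D7) with his tag at 25 nM final met compounds first, then biotinylated RON2 peptide at 25 nM; detection used donor plus acceptor beads, 10 µg/mL apiece, read by AlphaScreen after 30 min at room temperature.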
# Pf growth 96h – inhibits malaria parasite growth, 96 h; P. falciparum luciferase reporter growth, 96 h; Potency, µM (doses to about 28.7 µM), for the others: at the top dose activity change, negative = inhibition, actives largely listed as inhibitors; 320,000 tested, 6.9% active; AID 504834; also: potency is read from the fitted curve at half-maximal effect; % is scaled to controls: 0 for no effect and ±100 for the full control effect
#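 Compounds incubated with erythrocytes infected by luciferase-expressing P. falciparum (2% hematocrit, 0.05% parasitemia final) for 96 hours, 37 C in 5% CO2. Growth inhibition scored as decreased luciferase luminescence.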
# Shiga toxin inh – inhibitors of Shiga toxin in Vero cells. Vero cells, Shiga toxin protein synthesis inhibition reporter. inhibition, % at 38.7 µM. 290,000 tested, 9.2% active; in the data active = inhibition mostly above about 28%, no sharp cut-off; inactive = mostly below about 43%; also: 0% is about no effect
# Pf growth 48h – P. falciparum growth inhibition at 48 hours (one generation); Potency, µM (doses to about 28.7 µM), for inactives: at the top dose activity change, negative = inhibition, hits mostly inhibitors; P. falciparum luciferase growth in erythrocytes, 48 h; AID 504832; 310,000 tested, 5.9% active; also: potency is read from the fitted curve at half-maximal effect; % is scaled to controls: 0 for no effect and ±100 for the full control effect
#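 Luciferase-expressing parasites in RBCs, 2% Hct / 0.1% parasitemia final; RPMI 1640 + 0.5% Albumax; 37 C, 5% CO2, one generation; luminescence read-out, lower signal = inhibition.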
# HCV inhibitor – HCV inhibition | Potency, µM (top dose mostly 41.8 µM), for inactives: at the highest dose activity change, negative = inhibition, hits mostly inhibitors | Huh7.5.1 HCVcc-Cre infection, luciferase reporter, 44 h | 340,000 tested, 3.4% active; also: potency is read from the fitted curve at half-maximal effect; % is scaled to controls: 0 for no effect and ±100 for the full control effect
#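 HCVcc-Cre virus at an moi near 0.5 was added right after compound to cells cultured 4 h from seeding (1,000 cells/well). Luciferase activity was determined 44 h later, 15 min after substrate addition at RT.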
# An asterisk follows results filed as active; i = inactive; u = inconclusive; x = not tested or not shown; [ ] = remark or other dose. Shown are actives, neighbours in structure and some others; about 21% of the full set was active somewhere. Unless noted, calls follow the shape of the dose curve; as a rule, active = well fitted curve in the direction sought with a large enough effect; inconclusive = small, poorly fitted or top-dose-only effect, or another doubt; inactive = no such curve, though single readings can be large; an effect the other way counts as inactive or inconclusive.
SMILES,Cycloheximide cs,AMA1-RON2 inh,Pf growth 96h,Shiga toxin inh,Pf growth 48h,HCV inhibitor
CC(C)(C)c1ccc(-c2cc(-c3ccccc3O)[nH]n2)cc1,27*,73%,-12%,59*,0%,u
Cc1ccc(S(=O)(=O)NCCc2ccncc2)cc1[N+](=O)[O-],2,-2%,u,-9,u,8%
O=C(COC(=O)c1cc([N+](=O)[O-])ccc1N1CCOCC1)c1ccccc1Cl,1,-9%,16%,-5,15%,u
CN(C)/C=C(\C#N)C(=O)N/N=C/c1ccccc1,27*,4%,174%,96,207%,11%
COc1ccnc(N2CCN(c3ccc(Cl)cc3)CC2)c1C#N,18,11%,103%,44,24%,32µM*
CCOC(=O)c1nc2ccccc2c(=O)n1-c1ccc(C)cc1C,4,3%[11.6 µM],u,1,u,-7%
CCOc1ccc(NC(=S)N2CCC(NC(=O)c3ccccc3C)CC2)cc1,-5,-6%,16%,18,-7%,4%
O=C(Nc1ccc2nc3n(c(=O)c2c1)CCCC3)c1ccccc1F,31*,105%,u,70*,-10%,-14%
CCN(CC)c1ccc(CN(C)CCc2ccc(OC)c(OC)c2)cc1,-3,-17%,u,-19,-10%,u
COc1ccc(-n2nc([N+](=O)[O-])c(=NCCc3cccc(C)c3)n2O)cc1,10,u,-13%,-1,-12%,u
CC1=C(C#N)C(c2ccc(O)cc2)C2=C(CCCC2=O)N1 (configuration not stated),0,10%,26%,-19,0%,10%
CC(C)c1ccc(NC(=O)CCNS(=O)(=O)c2cc(Br)cnc2N)cc1,11,13%,9%,-6,-1%,10%
CC(C)(C)NS(=O)(=O)c1ccc(CCC(=O)Nc2ccc3c(c2)OCCO3)cc1,-3,10%,-53%,-14,u,-6%
O=C(NCCCN1CCCCC1)C1CCC(CNS(=O)(=O)c2cccc3nsnc23)CC1 (configuration not stated),11,-8%,37%,-1,8%,3%
Cc1ccc(C)c(OCCC(=O)NNC(=O)c2cc(C)oc2C)c1,x,76%,-19%,x,u,-4%
Cc1ccc(OCCNC(=O)CCc2ccccc2)cc1C,x,-25%,x,x,x,-8%
COc1ccc(-c2cc(CCCC(=O)NCCc3ccccc3)no2)cc1,64*,8%,-4%,67*,19%,-18%
CSc1ccc2c(c1)N(CCC1CCCCN1C)c1ccccc1S2 (configuration not stated),-7,u,u,-23,9.3µM*,u
CSc1ccc(-c2cc(=O)c3ccccc3o2)cc1,40*,3%,u,34*,40%,u
Cc1ccc2nc(Cc3ccc(N)cc3)[nH]c2c1,20*,u,99%,75*,30%,4%
O=C(CN1CCOCC1)Nc1ccc(C2CCCCC2)cc1,39*,5%,x,53,85%,9%
S=C1NNC2(CC3CC2C2CCCC32)NN1 (configuration not stated),16*,101%,1%,22,5%,35%
CCOc1ccc(C(=O)c2cccs2)cc1,27*,7%,x,44,120%,-11%
O=C(NC1CCC(O)CC1)c1ccc(-c2ccc(Cl)cc2)o1 (configuration not stated),x,-3%,121%,x,84%,u
CC(C)Oc1cccc(C(=O)C2CCCN(Cc3cccn3-c3cccnc3)C2)c1 (configuration not stated),2,-21%,12µM*,-21,u,11µM*
SMILES,Cycloheximide cs,AMA1-RON2 inh,Pf growth 96h,Shiga toxin inh,Pf growth 48h,HCV inhibitor
CC(=O)n1cc([C@@H]2C=C(C(=O)Nc3ccccc3)O[C@H](OCc3ccc(CO)cc3)C2)c2ccccc21,13,-12%,5.9µM*,15,u,u
O=C(OCc1cc([N+](=O)[O-])cc2c1OCOC2)c1cccnc1SC(F)F,x,-4%,0%,x,u,1µM*
COc1cc(-c2nc(-c3ccc4c(c3)-c3ccccc3S4(=O)=O)c(-c3ccccc3)[nH]2)cc(OC)c1O,22*,-15%,x,20,x,u
COC(=O)c1ccc(CSc2ccc3nnc(-c4cccc(F)c4)n3n2)o1,0,0%,u,-8,12µM*,1%
CC(=O)OCC(=O)[C@@]1(O)[C@H](C)C[C@@H]2[C@H]3CCC4=CC(=O)C=C[C@]4(C)[C@]3(F)[C@@H](O)C[C@@]21C,x,x,-22%[12.8 µM],x,-3%[12.8 µM],x
CCNC(=S)N1CCc2cc(OC)c(OC)cc2C1COc1ccc(F)cc1 (configuration not stated),7,-8%,8.3µM*,-15,u,-8%
Cc1cc(C)cc(-n2ncc3c2CCCC3NC(=O)C2(C(N)=O)CC2)c1 (configuration not stated),12,7%,1%,-30,2%,u
COc1cc2[nH]c3c(N4CCN(c5ccc(Cl)cc5)CC4)ncnc3c2cc1OC,0,-13%,u,-7,4.1µM*,u
Cc1c(-c2cccs2)[n+](=O)c2c(n1[O-])CCCCC2,-5,-4%,10µM*,-11,-3%,-2%
Cc1ccc2nc(Br)c3c(c2c1)OC(CBr)C3 (configuration not stated),-1,13%,u,-13,0%,-27%
CC(=O)c1ccccc1OCC(=O)Nc1cccc(S(=O)(=O)N2CCCC2)c1,x,3%,u,x,u,-28%
CCc1ccc(Nc2ncc3c(n2)CC(C)(C)CC3=O)cc1,57*,7%,183%,75*,154%,-7%
Cc1[nH]c2ccc(Cl)cc2c(=O)c1CN1CCCC1,-4,-6%,-1%,-10,-1%,-3%
CCc1ccc(C(=O)COC(=O)c2ccc(Cl)nc2)cc1,42*,24%,271%,65*,i,-7%
Cn1nnc2cc(NC(=O)Nc3ccccc3F)ccc21,x,9%,x,x,x,x
COc1cc(OC)cc(C(=O)N[C@H](C(=O)OCC(=O)Nc2ccc(C)cc2C)C(C)C)c1,-2,-17%,4%,-1,19%,-7%
CC(=O)N1CCc2cc(S(=O)(=O)NCCC(=O)NCCc3ccccc3)ccc21,10,22%,19%,-13,-18%,-8%
Cc1onc(-c2ccccc2Cl)c1C(=O)OCC(=O)N1CCCc2ccccc21,0,1%,u,12,9.3µM*,u
CCc1ccc2oc(-c3cc(N)ccc3Cl)nc2c1,15*,-10%,u,21,159%,-7%
